Results on 57 compounds are retold here after PubChem BioAssay AID2098 (Broad Institute, 2009).

The structures appear in SMILES notation. The whole screen tested about 300,000 compounds, of which about 2,300 (0.77%) were called active. This is one part of a sample in which actives are shown more often than they occur. A number with no mark means an inactive call.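 Rule for the calls: active = more than half of replicate wells show activity change below -50%, luminescence cut by over half; inconclusive = some wells, but at most half, below -50%; inactive = no replicate well below -50%.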

The nature of this assay: HSF1 inhibitors in luciferase reporter cells, primary screen, cell-based, NIH3T3, luminescence (AID 2098).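 Note: luciferase reports HSF-1 transcriptional activity via heat shock element; 0% = median of DMSO wells and -100% = zero luminescence signal.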 As to conditions: NIH3T3-HGL HSE-luciferase, MG132-induced, luminescence 8 h; hits give low values; screened at 7.5 µM (by protocol). (A reporter such as luciferase makes a cellular process visible.)
Regarding `COc1cc(OC)c(C(=O)OCC(=O)N2CC(=O)Nc3ccccc32)cc1OC`, the activity change, negative = inhibition is 11.6%.

Consider `CN(C)S(=O)(=O)c1ccc(N2CCCC2)c(C(=O)Nc2ccc(Br)cc2F)c1`, for which the activity change, negative = inhibition was 0.082%.

For `CCN(CC(=O)NCc1ccco1)S(=O)(=O)c1ccc(F)cc1`, the activity change, negative = inhibition was -5.85%.

Consider `COc1ccc2oc(C(=O)OCC(=O)N(CC(C)C)c3c(N)n(Cc4ccccc4)c(=O)[nH]c3=O)c(C)c2c1`, for which the activity change, negative = inhibition is 1.6%.

Consider `CC(C)C(=O)N1c2ccccc2NC2=C(C(=O)CCC2)C1c1ccc(N(C)C)cc1` (configuration not stated), for which the activity change, negative = inhibition was -60.9% (active).

For the compound `CCOC(=O)c1c(C)[nH]c2c1-c1ccccc1C(=O)C2=O`, the activity change, negative = inhibition was -91.5% (active).

For the compound `O=C(NCCCc1ccccc1)C(=O)NCC1OCCN1S(=O)(=O)c1ccccc1` (configuration not stated), the activity change, negative = inhibition is 3.32%.

On to `Cc1ccsc1C(=O)OCC(=O)c1cc(C)n(CC2CCCO2)c1C` (configuration not stated), for which the activity change, negative = inhibition was -88.5% (active).

In the case of `C=CCOc1ccc(/C=C/C(=O)OC(C)C(=O)Nc2ccc(NC(C)=O)cc2)cc1` (configuration not stated), the activity change, negative = inhibition is 12.2%.

Consider `Cc1ccc(-n2c(=O)cc(N3CCN(Cc4ccccc4)CC3)[nH]c2=O)cc1`, for which the activity change, negative = inhibition was -57.4% (active).

In the case of `COc1ccc(S(=O)(=O)N2CCCCCC2)cc1C(=O)N(C)Cc1cccc(OC)c1OC`, the activity change, negative = inhibition is -1.36%.

As for `Cc1nn(C)c(C)c1NS(=O)(=O)c1ccc(OC(F)(F)F)cc1`, the activity change, negative = inhibition was -8.93%.

With `O=S(=O)(NCc1ccccn1)c1ccc(Br)s1`, the activity change, negative = inhibition was -3.36%.

Take `Clc1ccc(Nc2ccc3ccccc3n2)cc1`: the activity change, negative = inhibition was 6.43%.

On to `CCOC(=O)N1CCN(C(=O)c2ccccc2SCC(=O)NCC2CCCCC2)CC1`, for which the activity change, negative = inhibition was 6.98%.

As for `O=C(COC(=O)c1cccc(Cl)c1)Nc1ccc2[nH]c(=O)[nH]c2c1`, the activity change, negative = inhibition is -4.05%.

For `Cc1ccc(C(=O)N/N=C/c2cccc3ccccc23)cn1`, the activity change, negative = inhibition was 2.62%.

For the compound `CCOc1ccc(S(=O)(=O)Nc2cccc(C(=O)NCC3(N4CCCCC4)CCCCC3)c2)cc1`, the activity change, negative = inhibition is -3.29%.

With `COC(=O)C1=C(C)Nc2ncnn2C1c1ccco1` (configuration not stated), the activity change, negative = inhibition is 0.145%.

As for `O=C1CN(C(=O)COC(=O)c2cnc(Cl)c(Cl)c2)c2ccccc2N1`, the activity change, negative = inhibition was 6.76%.

Regarding `CCCOc1ccc(C(=O)CCC(=O)OC(C)C(=O)Nc2ccc(NC(C)=O)cc2)cc1` (configuration not stated), the activity change, negative = inhibition was 11.7%.

As for `CSc1ncccc1C(=O)NC1CCCCCC1`, the activity change, negative = inhibition is -4.75%.

Regarding `Cc1cc(C(=O)OC(C)C(=O)NC2CCCCC2C)c(C)o1` (configuration not stated), the activity change, negative = inhibition was 3.94%.

As to `CCCNC(=S)N1CCCC(c2nc3ccccc3[nH]2)C1` (configuration not stated), the activity change, negative = inhibition was -82% (active).

Take `COc1ccc(C(=O)O/N=C(\N)c2ccccn2)cc1[N+](=O)[O-]`: the activity change, negative = inhibition was 12.7%.

With `COC(=O)c1nc(NC(=O)c2ccc(Cl)cc2)n[nH]1`, the activity change, negative = inhibition was -3.56%.

For `CCOc1ccc(C(=O)Nc2cc(Cl)ccc2-n2cncn2)cc1OC`, the activity change, negative = inhibition was -3.95%.

Turning to `Cc1cc(C(=O)Cn2cnc3cc([N+](=O)[O-])ccc3c2=O)c(C)n1CC1CCCO1` (configuration not stated), the activity change, negative = inhibition was 3.88%.

For `CC(C)(C)C(=O)COC(=O)c1cc(S(=O)(=O)N2CCCCC2)ccc1N1CCOCC1`, the activity change, negative = inhibition is 0.13%.

Regarding `O=S(=O)(Nc1ccc(O)c2ccccc12)c1ccc(OC(F)(F)F)cc1`, the activity change, negative = inhibition was -59.7% (active).

With `O=C(Nc1ccccc1Cl)Nn1cnnc1`, the activity change, negative = inhibition is -3.45%.

With `CC(=NCc1ccco1)c1c(C(F)(F)F)[nH]n(-c2nc3ccccc3s2)c1=O`, the activity change, negative = inhibition was -32.4%.

On to `CC1CC(C)(C)CC2(C1)NC(=O)N(CC(=O)Nc1nccs1)C2=O` (configuration not stated), for which the activity change, negative = inhibition is 0.525%.

As for `Cc1nc2ccccc2c(=O)n1NC(=O)c1ccc(Cl)c([N+](=O)[O-])c1`, the activity change, negative = inhibition is 1.5%.

Take `c1c2c(cc3sc(N4CCCCC4)nc13)OCCO2`: the activity change, negative = inhibition was -55.1% (active).

On to `Cc1ccc(C)c(N2CCN(C(=O)CCCCn3c(=O)[nH]c4ccccc4c3=O)CC2)c1`, for which the activity change, negative = inhibition is 1.8%.

`O=C(COC(=O)c1ccc(S(=O)(=O)Nc2ccccc2)cc1)NCC1CCCO1` (configuration not stated): the activity change, negative = inhibition is -11.9%.

`CC1CCN(CC(=O)Nc2nccs2)CC1`: the activity change, negative = inhibition is -53.5% (active).

With `O=C(Nc1nnc(S(=O)(=O)N2CCOCC2)s1)c1cccc(Br)c1`, the activity change, negative = inhibition was 4.12%.

Take `C[C@@H]1O[C@@H](OC[C@H]2O[C@@H](Oc3c(-c4ccc(O)cc4)oc4cc(O)cc(O)c4c3=O)[C@H](O)[C@@H](O)[C@@H]2O)[C@H](O)[C@H](O)[C@H]1O`: the activity change, negative = inhibition was 2.53%.

With `COC(=O)C1=CN(C)C=C(C(=O)OC)C1c1ccc(Cl)cc1Cl`, the activity change, negative = inhibition is 6.26%.

On to `COc1ccc(NC(=O)c2cc(-c3ccc(C)cc3)on2)cc1`, for which the activity change, negative = inhibition was -1.83%.

Take `O=C(O)/C=C\C(=O)Nc1ccc(OCc2ccccc2)cc1`: the activity change, negative = inhibition is -65.7% (active).

As for `COc1ccc(CNC(=O)C2CCCC2)cc1`, the activity change, negative = inhibition was -0.797%.

In the case of `COC(=O)CCNc1ccc2c(c1)OCCO2`, the activity change, negative = inhibition is -72.6% (active).

With `CC(=O)c1sc(N)nc1C`, the activity change, negative = inhibition was 1.87%.

As for `O=C(NCCCN1CCCC1=O)c1ccc(S(=O)(=O)Nc2ccccc2)cc1`, the activity change, negative = inhibition was 4.74%.

For the compound `CCCCn1c(N)c(N(CCC(C)C)C(=O)CC2OC(=O)c3ccccc32)c(=O)[nH]c1=O` (configuration not stated), the activity change, negative = inhibition was 3.21%.

Consider `O=C(c1ccc(NS(=O)(=O)c2ccc3[nH]c(=O)[nH]c3c2)cc1)N1CCCCC1`, for which the activity change, negative = inhibition was -2.36%.

As to `Cc1ccc(CN2CCN(c3ccccc3Cl)CC2)o1`, the activity change, negative = inhibition was -5.3%.

Regarding `CCOc1cccc(-n2nnnc2-c2ccc(OC)cc2)c1`, the activity change, negative = inhibition is -2.61%.

On to `CCOc1ccc(OCc2ccc(C(=O)N(C)c3ccccc3)o2)cc1`, for which the activity change, negative = inhibition is 9.19%.

Turning to `COc1ccc(C)cc1S(=O)(=O)Nc1cc2c3c(c1)CCC(=O)N3CCC2`, the activity change, negative = inhibition was -68.5% (active).

`N#CC1=C(N)Oc2[nH]c(=S)[nH]c(=O)c2C12C(=O)Nc1ccccc12` (configuration not stated): the activity change, negative = inhibition was -4.51%.

Consider `O=C(Nc1ncccc1O)c1ccc(C(=O)c2ccccc2)cc1`, for which the activity change, negative = inhibition was -2.64%.

In the case of `Cc1ccc(C)c(OCCC(=O)OCC(=O)c2ccc3c(c2)NC(=O)CO3)c1`, the activity change, negative = inhibition is 1.77%.

For the compound `O=C1CN(C(=O)COc2c(Cl)cccc2Cl)c2ccccc2N1`, the activity change, negative = inhibition was -74.4% (active).
